Assay results taken from PubChem BioAssay (NCI).
About 79,000 compounds went through this panel and 15% of them were active in at least one assay; those are over-represented in the sample as a whole. Activity calls are given as the source filed them. Cut-off read from the data, not from the text of the source: active = growth inhibition above about 70%; inactive = the rest.

Legend:
[1] = NCI Yeast Anticancer Drug Screen. Data for the rad52 strain (AID 147);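 note: 0% = growth of vehicle-treated control cultures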; settings: S. cerevisiae rad52 mutant growth inhibition, hits give high values
How it was run: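 Compounds are applied to a genetically defined yeast strain lacking normal DNA damage repair, and inhibition of growth is expressed relative to cultures given vehicle only.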

[2] = NCI Yeast Anticancer Drug Screen. Data for the wt1 strain (AID 149);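 note: 0% = growth of vehicle-treated wt1 cultures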; settings: S. cerevisiae wt1 strain (SPY 50644) growth inhibition, hits give high values
How it was run: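 Vehicle-normalised growth inhibition; strain wt1; compound exposure.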

[3] = NCI Yeast Anticancer Drug Screen. Data for the rad50EPP+ strain (AID 151);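 note: 0% = growth of vehicle-treated control cultures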; settings: S. cerevisiae rad50 mutant strain, hits give high values
How it was run: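 Compounds were applied to the rad50EPP+ yeast strain, which bears a defined DNA repair alteration, and growth inhibition was determined relative to vehicle-treated cultures.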

[4] = NCI Yeast Anticancer Drug Screen. Data for the mgt1 strain (AID 153); settings: S. cerevisiae mgt1 mutant growth inhibition, hits give high values
How it was run: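 Strain: mgt1 yeast, one of a set carrying defined DNA damage repair or cell cycle control alterations. Compound-treated growth compared with vehicle.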

[5] = NCI Yeast Anticancer Drug Screen. Data for the rad50 strain (AID 155);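 note: 0% = growth of vehicle-only cultures of the same strain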; settings: S. cerevisiae rad50 strain growth inhibition, hits give high values
How it was run: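 A DNA repair-deficient yeast mutant serves as the test organism; compound-induced growth inhibition is calculated against vehicle-treated cells.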

[6] = NCI Yeast Anticancer Drug Screen. Data for the mec2-1 strain (AID 157); settings: S. cerevisiae mec2-1 strain, hits give high values
How it was run: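 Strain: mec2-1 (DNA repair/cell cycle alteration). Compound exposure, then growth measured; inhibition expressed relative to vehicle.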

[7] = NCI Yeast Anticancer Drug Screen. Data for the rad14 strain (AID 159);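 note: 0% = growth of vehicle-treated control cultures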; settings: S. cerevisiae rad14 strain growth inhibition, hits give high values
How it was run: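 Vehicle-treated cultures served as the baseline for growth inhibition of a DNA repair-mutant yeast strain exposed to each compound.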

[8] = NCI Yeast Anticancer Drug Screen. Data for the sgs1 mgt1 strain (AID 161);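 note: 0% = growth of cultures given vehicle only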; settings: S. cerevisiae sgs1 mgt1 strain, hits give high values
How it was run: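 Test agents were incubated with a DNA-repair-mutant yeast strain. Growth was then read and compared against vehicle-treated controls.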

[9] = NCI Yeast Anticancer Drug Screen. Data for the CLN2oe strain (AID 163);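 note: 0% = growth of vehicle-only control cultures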; settings: S. cerevisiae CLN2oe strain, hits give high values
How it was run: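 Growth of a genetically modified yeast strain is measured after compound exposure and compared with cultures given vehicle alone.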

[10] = NCI Yeast Anticancer Drug Screen. Data for the cln2 rad14 strain (AID 165);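 note: 0% = growth equal to vehicle treated cultures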; settings: S. cerevisiae cln2 rad14 strain, hits give high values
How it was run: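 Compounds are applied to the cln2 rad14 yeast strain, and growth is then compared with that of vehicle-treated cultures to give inhibition.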

[11] = NCI Yeast Anticancer Drug Screen. Data for the bub3 strain (AID 167); settings: S. cerevisiae bub3 mutant strain, hits give high values
How it was run: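 Inhibition values come from growth of compound-treated mutant yeast normalised to vehicle-treated controls.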

[12] = NCI Yeast Anticancer Drug Screen. Data for the wt2 strain (AID 169);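 note: 0% = growth of vehicle-treated yeast cultures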; settings: S. cerevisiae wt2 strain growth inhibition, hits give high values
How it was run: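 This strain belongs to a panel of yeast strains with defined genetic alterations in DNA damage repair or cell cycle control. Compounds are applied, and growth inhibition is measured against vehicle-treated cultures.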

[13] = NCI Yeast Anticancer Drug Screen. Data for the mlh1 strain (AID 171);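 note: 0% = growth of vehicle-treated control cultures of the same strain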; settings: S. cerevisiae mlh1 strain growth inhibition, hits give high values
How it was run: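 Growth of the mutant yeast strain after compound exposure, expressed as inhibition relative to vehicle-only controls.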

[14] = NCI Yeast Anticancer Drug Screen. Data for the sgs1 strain (AID 173);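 note: 0% = growth of vehicle-only control cultures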; settings: S. cerevisiae sgs1 mutant, hits give high values
How it was run: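 Growth of a yeast strain bearing a defined genetic alteration is measured after compound treatment. Inhibition is expressed relative to vehicle-only controls.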

[15] = NCI Yeast Anticancer Drug Screen. Data for the mlh1 rad18 strain (AID 175); settings: S. cerevisiae mlh1 rad18 strain growth inhibition, hits give high values
How it was run: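 Read-out is yeast growth inhibition, calculated against vehicle-only controls. The compound was applied to a strain engineered with DNA damage repair alterations.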

[16] = NCI Yeast Anticancer Drug Screen. Data for the rad18 strain (AID 177); settings: S. cerevisiae rad18 mutant growth inhibition, hits give high values
How it was run: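 Growth of the mutant yeast strain after compound exposure, normalised to vehicle-only cultures.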

[17] = at 5.0 µM (retest, dose inferred, filed as 0.5)
[18] = at 50.0 µM (retest, dose inferred, filed as 5.0)

Measured: growth inhibition

COc1cc2ccccc2c2cc([N+](=O)[O-])oc12
active: [1]; at 1.2 µM 82% | [1]; at 3.7 µM 88% | [1]; at 11.0 µM 91% | [1]; at 33.0 µM 91% | [1]; at 100.0 µM 91% | [3]; at 1.2 µM 82% | [3]; at 3.7 µM 86% | [3]; at 11.0 µM 91% | [3]; at 33.0 µM 90% | [3]; at 100.0 µM 88% | [5]; at 1.2 µM 79% | [5]; at 3.7 µM 88% | [5]; [17] 75% | [5]; at 11.0 µM 92% | [5]; at 33.0 µM 91% | [5]; [18] 76% | [5]; at 50.0 µM 78.2% | [5]; at 100.0 µM 88% | [6]; at 100.0 µM 78% | [7]; at 1.2 µM 91% | [7]; at 3.7 µM 93% | [7]; at 11.0 µM 95% | [7]; at 33.0 µM 94% | [7]; at 100.0 µM 93% | [8]; [17] 73% | [8]; [18] 76% | [10]; [17] 91% | [10]; [18] 84% | [10]; at 50.0 µM 84.3% | [14]; at 1.2 µM 79% | [14]; at 3.7 µM 84% | [14]; at 11.0 µM 89% | [14]; at 33.0 µM 89% | [14]; at 100.0 µM 89% | [15]; [17] 89% | [15]; [18] 88% | [15]; at 50.0 µM 88.3% | [16]; at 1.2 µM 96% | [16]; at 3.7 µM 96% | [16]; at 11.0 µM 95% | [16]; at 33.0 µM 94% | [16]; at 100.0 µM 88%
inactive: [2]; at 1.2 µM 4% | [2]; at 3.7 µM 6% | [2]; at 11.0 µM 15% | [2]; at 33.0 µM 29% | [2]; at 100.0 µM 36% | [4]; at 1.2 µM 2% | [4]; at 3.7 µM 11% | [4]; at 11.0 µM 26% | [4]; at 33.0 µM 43% | [4]; at 100.0 µM 59% | [6]; at 1.2 µM 23% | [6]; at 3.7 µM 39% | [6]; [17] 45% | [6]; at 11.0 µM 55% | [6]; at 33.0 µM 65% | [6]; [18] 62% | [6]; at 50.0 µM 53% | [8]; at 50.0 µM 60.9% | [9]; at 1.2 µM -8% | [9]; at 3.7 µM -6% | [9]; at 11.0 µM 4% | [9]; at 33.0 µM 19% | [9]; at 100.0 µM 24% | [11]; at 1.2 µM -21% | [11]; at 3.7 µM -21% | [11]; [17] 2% | [11]; at 11.0 µM -1% | [11]; at 33.0 µM 5% | [11]; [18] 14% | [11]; at 50.0 µM 3.55% | [11]; at 100.0 µM 7% | [12]; at 1.2 µM 5% | [12]; at 3.7 µM 11% | [12]; at 11.0 µM 23% | [12]; at 33.0 µM 36% | [12]; at 100.0 µM 51% | [13]; at 1.2 µM 7% | [13]; at 3.7 µM 10% | [13]; at 11.0 µM 21% | [13]; at 33.0 µM 41% | [13]; at 100.0 µM 60%

CC(C)CC(NC(=O)C(N)C(C)C)C(=O)NC(CCCCN)C(=O)Nc1ccc(N(CCCl)CCCl)cc1 (stereo unspecified)
inactive: [1]; at 1.2 µM 8% | [1]; at 3.7 µM 28% | [1]; at 11.0 µM 32% | [1]; at 33.0 µM 23% | [1]; at 100.0 µM 18% | [2]; at 1.2 µM -16% | [2]; at 3.7 µM -10% | [2]; at 11.0 µM -15% | [2]; at 33.0 µM -11% | [2]; at 100.0 µM -18% | [3]; at 1.2 µM 10% | [3]; at 3.7 µM 9% | [3]; at 11.0 µM 13% | [3]; at 33.0 µM 7% | [3]; at 100.0 µM 12% | [4]; at 1.2 µM -6% | [4]; at 3.7 µM -16% | [4]; at 11.0 µM -17% | [4]; at 33.0 µM -5% | [4]; at 100.0 µM -21% | [5]; at 1.2 µM 8% | [5]; at 3.7 µM 10% | [5]; [17] 38% | [5]; at 11.0 µM 8% | [5]; at 33.0 µM 0% | [5]; at 50.0 µM 16.4% | [5]; at 100.0 µM 2% | [6]; at 1.2 µM -21% | [6]; at 3.7 µM -17% | [6]; [17] 19% | [6]; at 11.0 µM -18% | [6]; at 33.0 µM -17% | [6]; [18] 22% | [6]; at 50.0 µM -7.45% | [6]; at 100.0 µM -16% | [7]; at 1.2 µM -2% | [7]; at 3.7 µM 0% | [7]; at 11.0 µM -2% | [7]; at 33.0 µM -2% | [7]; at 100.0 µM -8% | [8]; [17] 21% | [8]; [18] 34% | [8]; at 50.0 µM -48.5% | [9]; at 1.2 µM -3% | [9]; at 3.7 µM 7% | [9]; at 11.0 µM 6% | [9]; at 33.0 µM 1% | [9]; at 100.0 µM -2% | [10]; [17] 13% | [10]; [18] 25% | [10]; at 50.0 µM -7.1% | [11]; at 1.2 µM -23% | [11]; at 3.7 µM -16% | [11]; [17] 25% | [11]; at 11.0 µM -16% | [11]; at 33.0 µM -13% | [11]; [18] 17% | [11]; at 50.0 µM -28.2% | [11]; at 100.0 µM -25% | [12]; at 1.2 µM -89% | [12]; at 3.7 µM -88% | [12]; at 11.0 µM -86% | [12]; at 33.0 µM -74% | [12]; at 100.0 µM -78% | [13]; at 1.2 µM -1% | [13]; at 3.7 µM 9% | [13]; at 11.0 µM -3% | [13]; at 33.0 µM -5% | [13]; at 100.0 µM -19% | [14]; at 1.2 µM -4% | [14]; at 3.7 µM 10% | [14]; at 11.0 µM 8% | [14]; at 33.0 µM -3% | [14]; at 100.0 µM 3% | [15]; [17] 19% | [15]; [18] 37% | [15]; at 50.0 µM -44.7% | [16]; at 1.2 µM -7% | [16]; at 3.7 µM -12% | [16]; at 11.0 µM -16% | [16]; at 33.0 µM -20% | [16]; at 100.0 µM -23%
active: [5]; [18] 92%
